# From PubChem BioAssay (NCI)
# Compounds without any hit were thinned out: in the full panel of roughly 83,000, 20% have a hit.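 Negative percent growth values reflect cell death: -40 means 40% of the cells present at the start died, and -100 means all died.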 Unmarked numbers belong to inactive results. Active and inactive are the calls of the source. The calls were made as follows: active = growth percent below 10; inactive = the rest.
# Key:
# Assay in all cases: NCI-60 one-dose screen, 48 h (100 = growth as untreated, 0 = no growth, -100 = all killed)
# [1] = test system: HCT-15 colon; conditions: 10 µM unless noted
# [2] = test system: HT29 colon; conditions: 10 µM unless noted
# [3] = test system: SNB-19 CNS; conditions: 10 µM unless noted
# [4] = test system: U251 CNS; conditions: 10 µM unless noted
# [5] = test system: PC-3 prostate; conditions: 10 µM unless noted
# [6] = test system: SK-MEL-5 melanoma; conditions: 10 µM unless noted
# [7] = test system: UACC-62 melanoma; conditions: 10 µM unless noted
# [8] = test system: LOX IMVI melanoma; conditions: 10 µM unless noted
# [9] = test system: SK-MEL-28 melanoma; conditions: 10 µM unless noted
# [10] = test system: SK-MEL-2 melanoma; conditions: 10 µM unless noted
# [11] = test system: EKVX NSCLC; conditions: 10 µM unless noted
# [12] = test system: SN12C renal; conditions: 10 µM unless noted
# [13] = test system: UO-31 renal; conditions: 10 µM unless noted
# [14] = test system: TK-10 renal; conditions: 10 µM unless noted
# [15] = test system: ACHN renal; conditions: 10 µM unless noted
# [16] = test system: CAKI-1 renal; conditions: 10 µM unless noted
# [17] = test system: A498 renal; conditions: 10 µM unless noted
# [18] = test system: SNB-75 CNS; conditions: 10 µM
# [19] = test system: MOLT-4 leukemia; conditions: 10 µM unless noted
# [20] = test system: CCRF-CEM leukemia; conditions: 10 µM unless noted
Structure (SMILES),growth [1],growth [2],growth [3],growth [4],growth [5],growth [6],growth [7],growth [8],growth [9],growth [10],growth [11],growth [12],growth [13],growth [14],growth [15],growth [16],growth [17],growth [18],growth [19],growth [20]
Cc1ccc(NS(=O)(=O)c2cc(C)ccc2C)cc1,32.9%,10.8%,53.1%,36.8%,57.6%,30.3%,40%,41%,61.5%,20.3%,55.4%,60.8%,65.5%,58.5%,70.7%,25.3%,38.7%,–,–,–
COc1cc2c(cc1OCCCCCn1c3ccccc3c3ccccc31)N=C[C@@H]1CCCN1C2=O,-74.3% (active),-45.8% (active),-49.9% (active),-58% (active),-41.8% (active),-100% (active),-90.3% (active),-64.8% (active),-78.8% (active),-65.7% (active),46.6%,-54.8% (active),-75.8% (active),-37.8% (active),-63% (active),–,-51.8% (active),-11.3% (active),-39.9% (active),–
CN(C)c1cccc2c(S(=O)(=O)/N=C(\N)Nc3nc4ccccc4s3)cccc12,42.9%,48.2%,53.6%,55.4%,48.2%,40.5%,42.8%,51.7%,78.9%,15.3%,71.3%,88.4%,56.8%,91.4%,84.2%,54%,74.5%,–,60.6%,69.1%
COc1cc(/C=C/C(=O)c2c(C)nc3ccccc3c2C)ccc1OCCCCOc1cc2c(cc1OC)C(=O)N1CCC[C@H]1C=N2,-79.6% (active),-73.3% (active),-90.1% (active),-97.8% (active),-24.6% (active),-100% (active),-99.2% (active),-92.2% (active),–,-100% (active),-26% (active),-29.6% (active),-93.9% (active),-48.4% (active),-80.7% (active),-34.5% (active),-84.5% (active),-100% (active),-44.7% (active),-36.8% (active)
Cn1ccc(=O)c(S(N)(=O)=O)c1,109%,107%,95.5%,90.7%,101%,112%,95.8%,91.9%,116%,99.8%,89.3%,101%,69%,113%,95.5%,67.2%,107%,79.2%,94.4%,99.9%
C=C(C)[C@@H]1CC[C@]2(C(=O)O)CC[C@]3(C)[C@H](CC[C@@H]4[C@@]5(C)C[C@@H](CC#Cc6ccc(C(F)(F)F)cc6)[C@H](O)C(C)(C)[C@@H]5CC[C@]43C)[C@@H]12,36.2%,15.7%,30.8%,-4.28% (active),-52.2% (active),-32.9% (active),-31.5% (active),-53.5% (active),-40.8% (active),-27% (active),24.3%,17.6%,41%,38.2%,31.2%,50%,-36.1% (active),–,4.32% (active),-2.71% (active)
O=C(Nc1ccc(Cl)c(Cl)c1)NS(=O)(=O)c1cnccc1Oc1ccc(F)cc1,73.9%,75.1%,57%,56.8%,22.2%,108%,59.2%,83.3%,94.5%,64.3%,15.1%,76.3%,67.4%,42.3%,43.5%,5.6% (active),33.7%,79%,52.3%,–
COc1cc(-c2ncn(/C=C\C(=O)OC(C)C)n2)cc(C(F)(F)F)c1,3.97% (active),-14% (active),11.8%,5.83% (active),18.2%,-38.4% (active),-10.9% (active),-73% (active),-18.3% (active),-10% (active),43.6%,12.9%,3.53% (active),-8.8% (active),11.5%,14.3%,-53.8% (active),-29.3% (active),2.48% (active),11.5%
CCCN=C1NC(=O)/C(=C/c2nc(-c3ccc(OC)cc3)n3ccccc23)S1,84.8%,99.3%,80.8%,52.9%,85.9%,64.9%,93.1%,52.7%,111%,95.2%,115%,83.8%,91.8%,91.1%,62.7%,123%,103%,96.5%,76.5%,84.9%
CN1CCN(Cc2ccc(NC(=O)c3cncc(C#Cc4cnc(N)c5cnccc45)c3)cc2C(F)(F)F)CC1,7.9% (active),-14.7% (active),32%,28.9%,26.8%,-45.3% (active),-74.8% (active),-93.4% (active),-84.5% (active),-65.4% (active),2.4% (active),5.24% (active),-21.1% (active),12.8%,-9.19% (active),-18.9% (active),-54.8% (active),–,16.8%,13%
O=[N+]([O-])c1ccc(-c2cn(-c3ccccc3)c(-c3ccccc3)n2)cc1,95.2%,98.6%,36.3%,58.6%,48.1%,128%,83.1%,94.3%,96.7%,74.8%,88.7%,77.6%,55%,108%,95.1%,87.7%,82%,70.7%,62.7%,27.3%
COc1ccc(C2NN=C3c4ccccc4CCC32)cc1 (configuration not stated),40%,44.5%,76.5%,80.4%,66.6%,15.2%,49.9%,72.5%,76%,78.1%,64.3%,84.4%,54.1%,76.4%,93.4%,21.9%,58.2%,48.3%,16.8%,13.4%
CN(C)CC(C(=O)c1ccccc1)c1ccccc1 (configuration not stated),-37.7% (active),-17.4% (active),84.4%,59.8%,38.3%,64.2%,34.8%,3.08% (active),61%,34.7%,89.6%,31.2%,41.3%,-20% (active),-41.5% (active),-2.87% (active),99.7%,–,–,–
O=c1[nH]c(NCc2ccccc2)nc2nc(Nc3ccc(NC(=S)Nc4ccccc4)cc3)nc(-c3ccc(O)cc3O)c12,105%,125%,91.9%,87.8%,109%,113%,83%,101%,91.5%,97.5%,63.2%,97.4%,78.5%,134%,103%,77.3%,101%,91.7%,77.4%,86.4%
CCCCCc1cc[n+](CC(=O)c2ccc([N+](=O)[O-])cc2)cc1,94.4%,21.5%,87.9%,48.4%,59.5%,22%,91.1%,45.9%,106%,49.3%,72.8%,90.9%,72.1%,74.6%,103%,113%,101%,89.6%,100%,89.2%
COC1=C(OC)C(=O)C(CCCCCCCCCC[P+](c2ccccc2)(c2ccccc2)c2ccccc2)=C(C)C1=O,-3.39% (active),-10.6% (active),-53.1% (active),-27.2% (active),-12.7% (active),-100% (active),-93% (active),-89.6% (active),-86.1% (active),-42.7% (active),-6.16% (active),-74.8% (active),-18.2% (active),-56.7% (active),-25.9% (active),-40.6% (active),-44.1% (active),-44.5% (active),-33.8% (active),-6.4% (active)
